In all, about 68,000 sequences were measured (“fluorescence intensity (a.u.)”: median about 9,100, highest 2% from about 16,000 on). This excerpt belongs to a sample that is enriched for the highest values.

The target of the assay is OsWRKY34 (Oryza sativa, UniProt Q0JBA9 1-250). In words: protein-binding microarray (RPBM); PBS, 2% BSA, 51.3 ng/ul salmon testes DNA, 50 uM zinc acetate, 200 nM TF, 25 C, 1 h; high values mean tight binding. Conditions: protein: recombinant; tags: N-terminal polyhistidine and DsRed monomer fusion (pET32a); label: CyDye5-dUTP incorporated in the synthesized complementary strand; 3' TTTTT single-stranded linker to array surface; dsDNA, one strand shown. In a few lines: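 A custom Agilent array was converted to double-stranded form by primer extension with Cy5-dUTP and blocked with 2% BSA. Protein at 200 nM in PBS with 2% BSA, salmon testes DNA and 50 µM zinc acetate was applied for 1 h at 25 °C, followed by washing. The proteins were polyhistidine–DsRed N-terminal fusions of transcription factors, expressed in E. coli BL21-CodonPlus and Ni–NTA-purified. The binding signal is per-feature fluorescence intensity (arbitrary units) from an Axon 4000B scanner.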
Sequence of OsWRKY34 (Q0JBA9 entry or part of it): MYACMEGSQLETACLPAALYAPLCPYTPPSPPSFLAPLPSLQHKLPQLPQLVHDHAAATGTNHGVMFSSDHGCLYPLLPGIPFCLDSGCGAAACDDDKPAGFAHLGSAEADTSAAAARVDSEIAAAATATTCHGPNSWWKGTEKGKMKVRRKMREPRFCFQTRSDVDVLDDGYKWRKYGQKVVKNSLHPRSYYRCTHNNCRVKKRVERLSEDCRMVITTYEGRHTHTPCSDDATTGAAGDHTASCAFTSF
Consider “TTTTGCTACAGTGCTCGGATATATCTGGGACGTCCATTTTCGGAGTCACCTAGTGCAG”, for which the binding signal was 10200 fluorescence intensity (a.u.).
As to “CATTGTTTTCTAATATTCGGCCATGGCTTTTGACATTTTACGGAGTCACCTAGTGCAG”, the binding signal was 8430 fluorescence intensity (a.u.).
The value for “AAAAAGTCAACGGCGTCAAACATTTAGGGATGGAGGGAGTCGGAGTCACCTAGTGCAG” was 8190 fluorescence intensity (a.u.).
On to “TATAGGTCCCACGCTATCTCAGTCGCCACATCAGCTAAAACGGAGTCACCTAGTGCAG”, for which the binding signal is 8690 fluorescence intensity (a.u.).
The value for “ATCTTAAGCTGTCCTTTTTCATGCCGAGTCAGAGTTTCATCGGAGTCACCTAGTGCAG” was 9130 fluorescence intensity (a.u.); that for “ATAACTCGGGTCGGACTCGGACCTCAGGCCCACGTATTCCCGGAGTCACCTAGTGCAG” was 8400 fluorescence intensity (a.u.).
As for “GGTTTCGGTTAACTTTTGTGCACACTCGCCAGTGAGAGTTCGGAGTCACCTAGTGCAG”, the binding signal was 12300 fluorescence intensity (a.u.).
“AAATGTATTTATTTTTTTTCTACTCCCTCCGCCCCTTAATCGGAGTCACCTAGTGCAG”: the binding signal was 8590 fluorescence intensity (a.u.).
As for “GTCGTCGCCTGCCTCTTCGTCGCCGCTCTCGTCTCCGCTCCGGAGTCACCTAGTGCAG”, the binding signal was 9880 fluorescence intensity (a.u.).
The value for “CCAAACCCAACCCTCGACGCCAATTAAACACCAATTTTCTCGGAGTCACCTAGTGCAG” was 8920 fluorescence intensity (a.u.); that for “TATACAATTGCCTTACCTGTCCCCACCTGTCACATGCCTCCGGAGTCACCTAGTGCAG” was 9460 fluorescence intensity (a.u.); that for “TAAGACGAATGGTCAAATATGTGCTAAAAAGTCAACGGTGCGGAGTCACCTAGTGCAG” was 13100 fluorescence intensity (a.u.).
As to “TGGGGTTGGTTTGGTTTGGAGTACATCGAGATTCGAGAGACGGAGTCACCTAGTGCAG”, the binding signal is 19900 fluorescence intensity (a.u.).
In the case of “GGTTTTTATGGGGTTGCTCTTTGATTTTTTTTTTCTCCTGCGGAGTCACCTAGTGCAG”, the binding signal was 12200 fluorescence intensity (a.u.).
In the case of “TATTTTTGGGTTGGGTTTGGGTTGGGTTGGGTCGAGTTGGCGGAGTCACCTAGTGCAG”, the binding signal is 26100 fluorescence intensity (a.u.).
For the sequence “CTTGCCATGGTGTTGATTTGGGGCGGGAAGAAGCATCGGGCGGAGTCACCTAGTGCAG”, the binding signal was 16800 fluorescence intensity (a.u.).
For the sequence “ACACCGGCCGCCGAGCTCGCCTCCTCTCTTGTCGCCCACACGGAGTCACCTAGTGCAG”, the binding signal is 10100 fluorescence intensity (a.u.).
On to “TCCTCATGCCTCTTTTTCCTCCTCCTTCCTTCTCTCATTCCGGAGTCACCTAGTGCAG”, for which the binding signal was 10200 fluorescence intensity (a.u.).
“CGCTCACTCGGTTTGGTTTGGTTTGGATTGTATTGGGTTGCGGAGTCACCTAGTGCAG”: the binding signal was 39200 fluorescence intensity (a.u.).
For “TTTATTCTCTGTTCCTCTTTTTTTCATATTCGTTTTTCACCGGAGTCACCTAGTGCAG” the value was 13200 fluorescence intensity (a.u.).
Turning to “GAGGTGACGCTGCCGCCGGCGGTGGGCGGAGTGGGAGGGGCGGAGTCACCTAGTGCAG”, the binding signal was 8390 fluorescence intensity (a.u.).
With “GAGGGAGGGAGGGAGGGAGACCGCGAGTGTGAGTGACTGCCGGAGTCACCTAGTGCAG”, the binding signal is 10200 fluorescence intensity (a.u.).
“CTGCCGAAGCAACGGATCTGAATCTACGTACCGAGCTTGTCGGAGTCACCTAGTGCAG”: the binding signal was 64600 fluorescence intensity (a.u.).
As for “GGATTGCCGGTTTTTGGTGTCCTTTTCGCATCAGCTTTAGCGGAGTCACCTAGTGCAG”, the binding signal was 9120 fluorescence intensity (a.u.).
The value for “CTGCTGCATCTGCACTGCATGGCCATGCCCACACACTTGGCGGAGTCACCTAGTGCAG” was 8050 fluorescence intensity (a.u.).
As for “GATGTGCCAATGGTTTCTTTCTCTTTCTTTCTCTTTAAAACGGAGTCACCTAGTGCAG”, the binding signal was 8910 fluorescence intensity (a.u.).
For “CGTCATATTTGCACCGTTTGGGTAGGGTGGGGATGGGGTGCGGAGTCACCTAGTGCAG” the value was 18700 fluorescence intensity (a.u.); for “GGCTGGTTTGGTTGGTTGAGAATACCTTTTCTTTTTCCTTCGGAGTCACCTAGTGCAG”, 29100 fluorescence intensity (a.u.); for “TGGGAAGTACATATGTAATGTTGTTTATTTATTTTTGTTTCGGAGTCACCTAGTGCAG”, 9860 fluorescence intensity (a.u.).
In the case of “TCCTTCCATCTCTCTGCTCACTTCACTTCACCTTCCAATGCGGAGTCACCTAGTGCAG”, the binding signal was 9020 fluorescence intensity (a.u.).
For the sequence “ACGCTGCCGTCTCATTTCGCTTTCGTAGAACTTGCTCCAGCGGAGTCACCTAGTGCAG”, the binding signal is 8500 fluorescence intensity (a.u.).
“AATACTACCTCCGTTTTAAAATGTTTGACGCCGTTGATATCGGAGTCACCTAGTGCAG”: the binding signal is 8440 fluorescence intensity (a.u.).
Turning to “CTTCAAACTTTTAATTTTTCCGTCACATCGAACTTTTCTACGGAGTCACCTAGTGCAG”, the binding signal is 9760 fluorescence intensity (a.u.).
As to “CTGATGTCTGAACGACTGTACCCGACGTTGTTGATTGCTTCGGAGTCACCTAGTGCAG”, the binding signal was 9820 fluorescence intensity (a.u.).
“GGAAAAGAACACCGGTCCATTTTGCAACTATTGTGAAGTTCGGAGTCACCTAGTGCAG”: the binding signal is 8220 fluorescence intensity (a.u.).
For “ATCTTTGACGTCGTTGACTTTTAAAAAAATGTTTGACCGTCGGAGTCACCTAGTGCAG”, the binding signal is 22300 fluorescence intensity (a.u.).
The value for “GCCAAGGCCTTACTGCTGCTTCTGTTTCTTGCCACCAATGCGGAGTCACCTAGTGCAG” was 9650 fluorescence intensity (a.u.); that for “CTTGGATTCTGAGGTGGGCTTGAACTTGATATGAATTAGGCGGAGTCACCTAGTGCAG” was 8100 fluorescence intensity (a.u.).
With “TTACACTGTTCATGTCTCACGTTTGACCGTTCGTTTTATTCGGAGTCACCTAGTGCAG”, the binding signal is 16400 fluorescence intensity (a.u.).
For “AAGCTGGTTTGGCTAATTGTGTTGTGTAACTATAAATCTTCGGAGTCACCTAGTGCAG”, the binding signal was 8280 fluorescence intensity (a.u.).
For “GAAGTGAATAGTAGAGGGTTTTGATGGGTTGGGAAGAGAACGGAGTCACCTAGTGCAG”, the binding signal was 11200 fluorescence intensity (a.u.).
In the case of “CTAGCTGAAGACTTGTGCATGCAGTTTACACCTTTTATCTCGGAGTCACCTAGTGCAG”, the binding signal was 9280 fluorescence intensity (a.u.).

(Values after PMC7819943, “Rice protein-binding microarrays: a tool to detect cis-acting elements near promoter regions in rice”.)
